Results taken from PubChem BioAssay (EPA / NIEHS).
Results filed as inconclusive are left out. The source made the active and inactive calls. The calls were made as follows, unless noted: active = hit-call score of the fitted dose curve at least 0.9, where 1 is the maximum; inactive = score below 0.9.

Assays:
[1] = CCTE_Shafer_MEA_dev_firing_rate_mean: CCTE's Neural Network Formation Assay for Mean Firing Rate, Shafer Lab (AID 2284031);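 also: curve fitted for loss of firing so AC50 reflects decreased mean firing rate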
In short: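 Extracellular spike frequency, AUC over DIV 5–12 recordings, in rat cortical neuron MEA cultures dosed from plating; loss direction vs DMSO.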

[2] = CCTE_Shafer_MEA_dev_per_burst_spike_percent: CCTE's Neural Network Formation Assay for Percent of Spikes in a Burst, Shafer Lab (AID 2284032);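 also: fitted as a decrease in burst spike percentage below DMSO baseline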
In short: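 Value is trapezoidal AUC over recordings on days 5, 7, 9 and 12 of the well-mean fraction of spikes falling in single-electrode bursts; rat cortical cultures exposed continuously from plating, treatment renewed DIV 5 and 9, fitted downward against DMSO.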

[3] = CCTE_Shafer_MEA_dev_active_electrodes_number: CCTE's Neural Network Formation Assay for Number of Active Electrodes, Shafer Lab (AID 2284040; active = hit-call score of the fitted dose curve at least 0.9, where 1 is the maximum;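 also: potency for loss of active electrodes versus DMSO so lower counts are hits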)
In short: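 Developing rat cortical networks on MEAs, exposed DIV 0–12. Value is the AUC of active-electrode counts (≥5 spikes/min) from days 5, 7, 9, 12, relative to DMSO.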

[4] = CCTE_Shafer_MEA_dev_burst_rate: CCTE's Neural Network Formation Assay for Burst Rate, Shafer Lab (AID 2284042);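 also: potency for loss of burst rate below DMSO control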
In short: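 Rat primary cortical cultures on PEI/laminin MEA; compound from plating, re-dosed at DIV 5, 9 media change. Single-electrode bursts/recording length, well mean of active electrodes; AUC over DIV 5–12 recordings; loss-of-signal vs DMSO.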

[5] = CCTE_Shafer_MEA_dev_bursting_electrodes_number: CCTE's Neural Network Formation Assay for Number of Bursting Electrodes, Shafer Lab (AID 2284043; active = hit-call score of the fitted dose curve at least 0.9, where 1 is the maximum;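 also: potency is for loss of bursting electrodes relative to DMSO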)
In short: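 Number of electrodes reaching ≥1 burst every 2 min was recorded at DIV 5, 7, 9 and 12 and collapsed as trapezoidal area under the curve. Cultures were rat cortical neurons on MEA plates, dosed continuously from plating with medium and treatment refreshed on DIV 5 and 9.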

[6] = CCTE_Shafer_MEA_dev_per_burst_interspike_interval: CCTE's Neural Network Formation Assay for Burst Interspike Interval, Shafer Lab (AID 2284044);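 also: potency for a decrease of within-burst interspike interval below DMSO level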
In short: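 Primary rat cortical neurons on 48-well MEA plates, exposed from day 0 through day 12, treatment renewed at DIV 5 and 9. Within-burst interspike interval recorded days 5, 7, 9, 12, well-averaged, summarised as AUC; negative fit versus DMSO.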

[7] = CCTE_Shafer_MEA_dev_burst_duration_mean: CCTE's Neural Network Formation Assay for Mean Burst Duration, Shafer Lab (AID 2284045)
In short: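 Mean single-electrode burst duration (first to last spike), averaged over bursting electrodes per well, then integrated as area-under-curve across recordings at days 5, 7, 9 and 12. Rat cortical cultures on MEAs, compound present from plating, refreshed at feeds.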

[8] = CCTE_Shafer_MEA_dev_inter_network_spike_interval_mean: CCTE's Neural Network Formation Assay for Mean Inter-network Spike Interval, Shafer Lab (AID 2284047);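 also: potency for a decrease in mean inter-network spike interval below DMSO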
In short: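 Primary rat cortical neurons on PEI-coated 48-well MEAs (16 electrodes/well) were exposed from plating day 0 to DIV 12, with dosing renewed at DIV 5 and 9. Recordings at DIV 5, 7, 9, 12 were collapsed by trapezoidal AUC, loss-of-signal fit vs DMSO.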

[9] = CCTE_Shafer_MEA_dev_network_spike_number: CCTE's Neural Network Formation Assay for Number of Network Spikes, Shafer Lab (AID 2284048);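 also: synchronized bursts across electrodes counted on days 5 7 9 12 and integrated as AUC; fit as a loss of signal meaning fewer network spikes than DMSO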
In short: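 Number of network spikes (coordinated firing across electrodes) recorded on days 5, 7, 9 and 12 and summarised as area under the curve. Rat cortical cultures on MEA, continuous compound exposure with full medium/treatment exchange at DIV 5 and 9.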

[10] = CCTE_Shafer_MEA_dev_network_spike_peak: CCTE's Neural Network Formation Assay for Mean Number of Electrodes in Network Spike, Shafer Lab (AID 2284049);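 also: fitted for loss of signal meaning fewer electrodes in network spikes than DMSO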
In short: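 Rat cortical primary culture, 1.5 x 10^5 cells/well, 48-well MEA (16 electrodes/well). Dosing day 0 through DIV 12, full media/compound exchange DIV 5, 9. AxIS adaptive spike detection; AUC over days 5/7/9/12; loss-of-signal vs DMSO.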

[11] = CCTE_Shafer_MEA_dev_spike_duration_mean: CCTE's Neural Network Formation Assay for Mean Spike Duration, Shafer Lab (AID 2284051);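 also: mean network spike duration pooled as area under curve over DIV 5 to 12 recordings; potency for a decrease in mean network spike duration versus DMSO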
In short: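 Rat cortical primary cultures, 48-well MEA (16 electrodes/well); compound from plating, renewed DIV 5, 9. Network spike duration (AxIS adaptive detector) recorded DIV 5/7/9/12, combined as trapezoidal AUC; loss direction vs DMSO.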

[12] = CCTE_Shafer_MEA_dev_network_spike_duration_std: CCTE's Neural Network Formation Assay for Standard Deviation of Network Spike Duration, Shafer Lab (AID 2284052);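 also: hits are decreases in network spike duration SD versus DMSO vehicle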
In short: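 Rat cortical cultures, 1.5 x 10^5 cells/well, exposed continuously from plating to DIV 12 with media/compound renewal at DIV 5, 9. Spontaneous activity recorded DIV 5/7/9/12, AxIS adaptive spike detector; AUC across days; negative direction vs DMSO.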

[13] = CCTE_Shafer_MEA_dev_per_network_spike_spike_number_mean: CCTE's Neural Network Formation Assay for Mean Number of Spikes in a Network Spike, Shafer Lab (AID 2284053);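 also: fitted as decrease in spikes per network spike relative to DMSO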
In short: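 Rat cortical primary cultures on 48-well MEA; compound from day 0, re-dosed with full media change DIV 5, 9. Recorded DIV 5, 7, 9, 12; spikes in 0.05 s window at network-spike peak ÷ total network spikes; AUC; loss vs DMSO.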

[14] = CCTE_Shafer_MEA_dev_per_network_spike_spike_percent: CCTE's Neural Network Formation Assay for Percent of Spikes in a Network Spike, Shafer Lab (AID 2284054)
In short: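 Metric: fraction of spikes falling in a 0.05 s window at network-spike peaks. Recordings were made on days 5, 7, 9 and 12 and collapsed by trapezoidal AUC. Cultures were rat cortical neurons on MEA plates, dosed continuously from plating, re-dosed at media changes.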

[15] = CCTE_Shafer_MEA_dev_LDH: CCTE's Lactate Dehydrogenase Assay for Cytotoxicity in the Neural Network Formation Assay, Shafer Lab (AID 2284068; active = hit-call score of the fitted dose curve at least 0.9, where 1 is the maximum;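 also: exposure for twelve days from plating with re-dosing on DIV 5 and 9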)
In short: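 Rat cortical primary neurons, MEA culture; dosing day 0–12, full medium plus compound exchange DIV 5, 9. Read-out: LDH enzyme activity, spectrophotometric. DMSO = negative control/baseline; signal loss → cytotoxicity.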

[16] = CCTE_Shafer_MEA_dev_AB: CCTE's Alamar Blue Assay for Cytotoxicity in the Neural Network Formation Assay, Shafer Lab (AID 2284083; active = hit-call score of the fitted dose curve at least 0.9, where 1 is the maximum;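 also: resazurin reduction fluorescence as viability of cultured neurons; twelve days of exposure from plating with re-dosing on DIV 5 and 9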)
In short: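 Rat cortical primary cultures, 1.5 x 10^5 cells/well on MEA; continuous compound exposure over 12 days of network development, re-dosed with full medium change DIV 5 and 9. Alamar Blue fluorescence; loss of signal = cytotoxicity vs DMSO baseline.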

[17] = CCTE_Shafer_MEA_dev_mutual_information_norm: CCTE's Neural Network Formation Assay for Mutual Information Normalization, Shafer Lab (AID 2284091);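 also: mutual information between electrodes summarised as area under curve across four recording days; potency is for a decrease in mutual information relative to DMSO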
In short: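 Shared information across electrodes, tracked on days 5, 7, 9 and 12 of network development and collapsed as trapezoidal area under the curve. Rat cortical cultures were treated continuously from plating, with treatment renewed at feeds on DIV 5 and 9; DMSO baseline, negative-direction fit.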

[18] = CCTE_Shafer_MEA_dev_correlation_coefficient_mean: CCTE's Neural Network Formation Assay for Mean Correlation Coefficient, Shafer Lab (AID 2284093);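 also: well mean pairwise spike train correlation integrated as AUC over recording days 5 to 12; potency fitted for loss of correlation relative to DMSO vehicle wells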
In short: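 Rat cortical cultures, 1.5 x 10^5 cells/well, dosed from day 0 for 12 days. Spontaneous spikes recorded DIV 5/7/9/12; electrode-pair correlation coefficients averaged, AUC taken. Fit in loss direction vs DMSO.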

[19] = UKN2_HCS_IMR90_neural_migration: University of Konstanz (UKN) Leist Lab Neural Crest Cell Migration Assay in human induced IMR90 Pluripotent Stem Cells (UKN2) (AID 2284204); conditions: actives raise or lower the signal
In short: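 High-content imaging of calcein-AM and Hoechst stained cells quantifies migration into a stopper-defined gap after 24 h compound exposure. Neural crest cells from IMR90 iPSC migrated 24 h in EGF/FGF N2-S medium before dosing; DMSO baseline.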

[20] = IUF_NPC1b_proliferation_BrdU_72hr: Leibniz Research Institute for Environmental Medicine (IUF) 72-hour Neural Progenitor Cell Bromodeoxyuridine (BrdU) Proliferation Assay (NPC1b) (AID 2284207)
In short: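 Human fetal cortex-derived (GW 16-19) neural progenitor spheres, 0.25-0.35 mm, one per well in EGF/FGF proliferation medium, exposed to compound for 72 h at 37C, pH 7.2-7.6. BrdU incorporation over the final 16 h read by luminescence ELISA, relative to DMSO.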

[21] = IUF_NPC1a_proliferation_area_72hr: Leibniz Research Institute for Environmental Medicine (IUF) 72-hour Neural Progenitor Cell Proliferation Area Assay (NPC1a) (AID 2284208)
In short: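 Single 0.25–0.35 mm human fetal neural progenitor spheres in proliferation medium with EGF and FGF, exposed 72 h from plating without renewal at 37C, pH 7.2-7.6. Sphere area growth measured by automated phase-contrast imaging, relative to DMSO.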

[22] = IUF_NPC1_viability_72hr: Viability Assessment at 72 hours in the Leibniz Research Institute for Environmental Medicine (IUF) Neural Progenitor Cell Proliferation Assay (NPC1) (AID 2284209)
In short: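 Three-day continuous exposure of human neural progenitor spheres under EGF/FGF-driven proliferation; cell viability scored by alamar blue signal versus DMSO.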

[23] = CCTE_Mundy_HCI_Cortical_Synap_Neur_Matur_NeuriteSpotCountPerNeuriteLength: CCTE's Synaptogenesis and Neurite Maturation Assay in rat cortical cells for Neurite Spot Count per Neurite Length, Mundy Lab (AID 2284210)
In short: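 Synaptophysin spots per unit neurite length, measured by automated imaging of MAP2/synaptophysin/Hoechst-stained neurons. Cultures from rat cortex received chemical at DIV 7 with media change through DIV 12; glial growth arrested by AraC at DIV 5; DMSO baseline.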

Measured: AC50

CC1(C)C(C=C(Cl)c2ccc(Cl)cc2)C1C(=O)OC(C#N)c1ccc(F)c(Oc2ccccc2)c1 (stereo not drawn)
inactive: [7] | [19] | [20] | [21] | [22] | [23]
active: [1] 4.24 µM | [2] 13 µM | [3] 12.8 µM | [4] 9.91 µM | [5] 12.9 µM | [6] 7.6 µM | [8] 4.11 µM | [9] 14.4 µM | [10] 13.1 µM | [11] 5.21 µM | [12] 6.89 µM | [13] 6.7 µM | [14] 23.3 µM | [15] 14.3 µM | [16] 17.1 µM | [17] 5.42 µM | [18] 12.8 µM
